The values below come from PubChem BioAssay (NCI).

The panel holds about 79,000 compounds, 15% with a hit somewhere; the sample as a whole holds those more often. Unmarked numbers belong to inactive results. The source made the active and inactive calls. Rule as the data show it: active = growth inhibition above about 70%; inactive = the rest.

The nature of experiment [1]: NCI Yeast Anticancer Drug Screen. Data for the rad50 strain (AID 155).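 Also: 0% = growth of vehicle-only cultures of the same strain.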 The following applies: S. cerevisiae rad50 strain growth inhibition, stronger effect = higher value. Summed up: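 Vehicle-treated cultures provide the reference for the growth inhibition reported for compound-exposed, repair-deficient yeast.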
Experiment [2] is described as follows: NCI Yeast Anticancer Drug Screen. Data for the mec2-1 strain (AID 157). The conditions noted are these: S. cerevisiae mec2-1 strain, stronger effect = higher value. In outline: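 Cells of the genetically defined mec2-1 yeast strain are incubated with test compound. Inhibition of growth is calculated against vehicle-treated controls.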
Experiment [3] can be described thus: NCI Yeast Anticancer Drug Screen. Data for the sgs1 mgt1 strain (AID 161).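 Also: 0% = growth of cultures given vehicle only.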 The conditions noted are these: S. cerevisiae sgs1 mgt1 strain, stronger effect = higher value. Summed up:
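Mutant yeast exposed to compound; growth scored against vehicle-only wells.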

Experiment [4] in a line: NCI Yeast Anticancer Drug Screen. Data for the cln2 rad14 strain (AID 165).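 Also: 0% = growth equal to vehicle treated cultures.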 The following applies: S. cerevisiae cln2 rad14 strain, stronger effect = higher value. In outline: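 The screen exposed genetically defined yeast (cln2 rad14) to test compounds and scored growth inhibition relative to vehicle-treated controls.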
Experiment [5] in a line: NCI Yeast Anticancer Drug Screen. Data for the bub3 strain (AID 167). The conditions noted are these: S. cerevisiae bub3 mutant strain, stronger effect = higher value. In outline:
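Mutant yeast screening strain plus compound; vehicle-treated cultures serve as the 0% inhibition reference.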

The nature of experiment [6]: NCI Yeast Anticancer Drug Screen. Data for the mlh1 rad18 strain (AID 175). The following applies: S. cerevisiae mlh1 rad18 strain growth inhibition, stronger effect = higher value. Summed up: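 Compound-treated yeast growth, normalised to vehicle controls. Strain bears defined DNA repair mutations.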
[7] abbreviates: at 5.0 µM (retest, dose inferred, filed as 0.5).
The mark [8] stands for this setting: at 50.0 µM (retest, dose inferred, filed as 5.0).

Regarding `N[C@@H]1CCCC[C@@H]1N.O=C([O-])CN(CP(=O)([O-])[O-])CP(=O)([O-])[O-].[Pt+2]`, the growth inhibition was -1% in experiment [1] (setting [7]); 89% (active) in experiment [1] (setting [8]); 99.5% (active) in experiment [1] (at 50.0 µM); 6% in experiment [2] (setting [7]); 75% (active) in experiment [2] (setting [8]); 99.7% (active) in experiment [2] (at 50.0 µM). Besides, the growth inhibition was 8% in experiment [3] (setting [7]); 88% (active) in experiment [3] (setting [8]); 99.5% (active) in experiment [3] (at 50.0 µM); 3% in experiment [4] (setting [7]); 67% in experiment [4] (setting [8]); 98.3% (active) in experiment [4] (at 50.0 µM). Besides, the growth inhibition in experiment [5] (setting [7]) was 5%; in experiment [5] (setting [8]), 89% (active); in experiment [5] (at 50.0 µM) it was 99.3% (active); in experiment [6] (setting [7]), -1%; in experiment [6] (setting [8]), 77% (active); in experiment [6] (at 50.0 µM), 99.5% (active).
For the molecule `CCCCCCCCCCCCCCCCOC(=O)C[n+]1ccc(C(N)=O)cc1`, the growth inhibition was -2% in experiment [1] (setting [7]); 97% (active) in experiment [1] (setting [8]); 98% (active) in experiment [1] (at 50.0 µM); -8% in experiment [2] (setting [7]); 99% (active) in experiment [2] (setting [8]); 98.1% (active) in experiment [2] (at 50.0 µM). Besides, the growth inhibition was 21% in experiment [3] (setting [7]); 94% (active) in experiment [3] (setting [8]); 98.9% (active) in experiment [3] (at 50.0 µM); 0% in experiment [4] (setting [7]); 72% (active) in experiment [4] (setting [8]); 69.3% in experiment [4] (at 50.0 µM). For the same molecule, the growth inhibition in experiment [5] (setting [7]) is -3%; in experiment [5] (setting [8]), 97% (active); in experiment [5] (at 50.0 µM), 93% (active); in experiment [6] (setting [7]), 32%; in experiment [6] (setting [8]), 96% (active); in experiment [6] (at 50.0 µM), 98.2% (active).
`N#COc1ccc(Oc2ccc(OC#N)cc2)cc1`: the growth inhibition in experiment [1] (setting [7]) is -4%; in experiment [1] (setting [8]), -3%; in experiment [1] (at 50.0 µM) it was -12.9%; in experiment [2] (setting [7]) it was -30%; in experiment [2] (setting [8]) it was 14%; in experiment [2] (at 50.0 µM), -22.8%. Further, the growth inhibition in experiment [3] (setting [7]) was 26%; in experiment [3] (setting [8]), -3%; in experiment [3] (at 50.0 µM), 90.2% (active); in experiment [4] (setting [7]) it was -2%; in experiment [4] (setting [8]), 29%; in experiment [4] (at 50.0 µM), 25.8%. The growth inhibition was -5% in experiment [5] (setting [7]); 46% in experiment [5] (setting [8]); 40% in experiment [5] (at 50.0 µM); -12% in experiment [6] (setting [7]); -15% in experiment [6] (setting [8]); 25.3% in experiment [6] (at 50.0 µM).
Take `Cc1c2cnccc2c(C)c2c1c1ccccc1n2CCOC(=O)c1ccccc1`: the growth inhibition in experiment [1] (setting [7]) was 9%; in experiment [1] (setting [8]) it was 94% (active); in experiment [1] (at 50.0 µM), 96.4% (active); in experiment [2] (setting [7]), -4%; in experiment [2] (setting [8]) it was 78% (active); in experiment [2] (at 50.0 µM), 87.8% (active). Besides, the growth inhibition is 1% in experiment [3] (setting [7]); 81% (active) in experiment [3] (setting [8]); 89.7% (active) in experiment [3] (at 50.0 µM); 39% in experiment [4] (setting [7]); 82% (active) in experiment [4] (setting [8]); 75.2% (active) in experiment [4] (at 50.0 µM). For the same molecule, the growth inhibition in experiment [5] (setting [7]) is 8%; in experiment [5] (setting [8]), 87% (active); in experiment [5] (at 50.0 µM) it was 90.3% (active); in experiment [6] (setting [7]) it was 10%; in experiment [6] (setting [8]), 87% (active); in experiment [6] (at 50.0 µM), 91.5% (active).
`Cc1c[nH]c(C(=O)O)c1-c1ccc2c(-c3ccccc3)nc3ccccc3n12`: the growth inhibition was 14% in experiment [1] (setting [7]); 96% (active) in experiment [1] (setting [8]); 82.8% (active) in experiment [1] (at 50.0 µM); 11% in experiment [2] (setting [7]); 99% (active) in experiment [2] (setting [8]); 91% (active) in experiment [2] (at 50.0 µM). The growth inhibition in experiment [3] (setting [7]) is 10%; in experiment [3] (setting [8]) it was 99% (active); in experiment [3] (at 50.0 µM) it was 89.4% (active); in experiment [4] (setting [7]) it was 8%; in experiment [4] (setting [8]), 99% (active); in experiment [4] (at 50.0 µM) it was 89% (active). Also, the growth inhibition in experiment [5] (setting [7]) is 13%; in experiment [5] (setting [8]), 99% (active); in experiment [5] (at 50.0 µM), 85.9% (active); in experiment [6] (setting [7]) it was 12%; in experiment [6] (setting [8]), 95% (active); in experiment [6] (at 50.0 µM), 91.8% (active).
As for `COC1=CC(=O)C(C#CCOCc2ccccc2)=CC1=O`, the growth inhibition is 12% in experiment [1] (setting [7]); 99% (active) in experiment [1] (setting [8]); 99.1% (active) in experiment [1] (at 50.0 µM); 0% in experiment [2] (setting [7]); 99% (active) in experiment [2] (setting [8]); 99.2% (active) in experiment [2] (at 50.0 µM). The growth inhibition in experiment [3] (setting [7]) was -6%; in experiment [3] (setting [8]) it was 79% (active); in experiment [3] (at 50.0 µM), 99% (active); in experiment [4] (setting [7]), -8%; in experiment [4] (setting [8]), 98% (active); in experiment [4] (at 50.0 µM), 94.7% (active). In addition, the growth inhibition was -16% in experiment [5] (setting [7]); 99% (active) in experiment [5] (setting [8]); 93% (active) in experiment [5] (at 50.0 µM); 8% in experiment [6] (setting [7]); 99% (active) in experiment [6] (setting [8]); 98.8% (active) in experiment [6] (at 50.0 µM).
For `CCCCc1c2c(nc3c1CCc1cc4cc5c(nc4nc1-3)-c1nc3c(c(CCCC)c1CC5)CCCC3=O)C(=O)CCC2`, the growth inhibition in experiment [1] (setting [7]) was 71% (active); in experiment [1] (setting [8]), 97% (active); in experiment [1] (at 50.0 µM), 97.7% (active); in experiment [2] (setting [7]), 86% (active); in experiment [2] (setting [8]) it was 97% (active); in experiment [2] (at 50.0 µM) it was 97.2% (active). Also, the growth inhibition in experiment [3] (setting [7]) was 54%; in experiment [3] (setting [8]) it was 97% (active); in experiment [3] (at 50.0 µM), 98% (active); in experiment [4] (setting [7]) it was 90% (active); in experiment [4] (setting [8]), 96% (active); in experiment [4] (at 50.0 µM) it was 95.9% (active). The growth inhibition in experiment [5] (setting [7]) is 97% (active); in experiment [5] (setting [8]), 96% (active); in experiment [5] (at 50.0 µM), 97.2% (active); in experiment [6] (setting [7]), 86% (active); in experiment [6] (setting [8]), 96% (active); in experiment [6] (at 50.0 µM) it was 97.3% (active).
On to `CCC(c1ccc(O)cc1)C(CC)c1ccc(OCC(N)=O)cc1` (configuration not stated), for which the growth inhibition in experiment [1] (setting [7]) was 10%; in experiment [1] (setting [8]), -5%; in experiment [1] (at 50.0 µM) it was 90.1% (active); in experiment [2] (setting [7]), 0%; in experiment [2] (setting [8]), -10%; in experiment [2] (at 50.0 µM), 80.5% (active). Moreover, the growth inhibition was -16% in experiment [3] (setting [7]); 7% in experiment [3] (setting [8]); 89.8% (active) in experiment [3] (at 50.0 µM); -18% in experiment [4] (setting [7]); -22% in experiment [4] (setting [8]); 78.8% (active) in experiment [4] (at 50.0 µM). Moreover, the growth inhibition is -15% in experiment [5] (setting [7]); 27% in experiment [5] (setting [8]); 93% (active) in experiment [5] (at 50.0 µM); 20% in experiment [6] (setting [7]); 44% in experiment [6] (setting [8]); 91.3% (active) in experiment [6] (at 50.0 µM).
As for `O=C1c2ccccc2CCC1C(O)(C(F)(F)F)C(F)(F)F` (configuration not stated), the growth inhibition was 19% in experiment [1] (setting [7]); 13% in experiment [1] (setting [8]); -5.3% in experiment [1] (at 50.0 µM); 16% in experiment [2] (setting [7]); 7% in experiment [2] (setting [8]); -3.6% in experiment [2] (at 50.0 µM). Moreover, the growth inhibition is 22% in experiment [3] (setting [7]); 7% in experiment [3] (setting [8]); -35.8% in experiment [3] (at 50.0 µM); 4% in experiment [4] (setting [7]); 11% in experiment [4] (setting [8]); 10.9% in experiment [4] (at 50.0 µM). Besides, the growth inhibition in experiment [5] (setting [7]) is -12%; in experiment [5] (setting [8]), 1%; in experiment [5] (at 50.0 µM), 31.6%; in experiment [6] (setting [7]), 22%; in experiment [6] (setting [8]), 20%; in experiment [6] (at 50.0 µM) it was -11.3%.
